GDH-TPI counter-1 – GDH-TPI coupled enzyme inhibition counter-screen. GDH-TPI coupled enzyme counterscreen, NADH absorbance. inhibition, % at 4.8 µM. actives 1.2% (n = 360,000); in the data active means inhibition above about 30%
UGM FP inh – Mtb UDP-galactopyranose mutase inhibition; purified UGM, fluorescence polarization probe displacement; inhibition, % at 10 µM; actives 0.06% (n = 320,000); in the data active means inhibition above about 10%, passing the limit was not always enough
PriA SSB inh – inhibitors of Klebsiella pneumoniae PriA binding to SSB C-terminal tail; AlphaScreen SSBct-PriA binding, biotinylated peptide; inhibition, % at 33 µM; actives 0.6% (n = 430,000); in the data active means inhibition mostly above about 37%, no sharp cut-off; inactive means mostly below about 20%
Mtb betalactam – beta-lactam sensitization of Mtb H37Rv; M. tuberculosis H37Rv growth with meropenem, percent inhibition; inhibition, % at 25 µM; actives 0.27% (n = 330,000); call rule not given here;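 further: growth measured after seven days incubation then overnight dye step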
Rv3671c inh – inhibitors of M. tuberculosis serine protease Rv3671c. P9WHR9. inhibition, % at 5.96 µM. actives 0.048% (n = 320,000); in the data active means inhibition above about 38%;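 further: extracellular domain of Rv3671c used as enzyme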
FBA Mtb inh – Mtb fructose-bisphosphate aldolase inhibition. actives 2.3% (n = 360,000). P9WQA3. purified M. tuberculosis FBA, fluorescence read-out. inhibition, % at 1 µM. AID 588726
Target sequence (P9WQA3 whole entry, looked up): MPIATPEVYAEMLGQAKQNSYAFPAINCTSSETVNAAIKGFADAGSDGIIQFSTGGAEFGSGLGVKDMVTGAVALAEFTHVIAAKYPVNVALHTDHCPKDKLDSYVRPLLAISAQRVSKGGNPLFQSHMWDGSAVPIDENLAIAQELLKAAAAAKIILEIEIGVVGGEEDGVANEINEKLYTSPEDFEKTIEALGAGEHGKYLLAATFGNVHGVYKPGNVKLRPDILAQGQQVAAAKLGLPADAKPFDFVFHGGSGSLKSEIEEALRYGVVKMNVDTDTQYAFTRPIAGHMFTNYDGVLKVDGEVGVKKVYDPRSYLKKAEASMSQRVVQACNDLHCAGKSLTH
Mtb FBA confirm – Mtb FBA inhibition, confirmed | inhibition, % at 1 µM | actives 78% (n = 5,600) | shares compounds with FBA Mtb inh | purified M. tuberculosis FBA, fluorescence read-out | AID 651616
GDH-TPI counter-2 – counter-screen for M. tuberculosis FBA inhibitors: GDH-TPI coupled enzyme inhibition | inhibition, % at 1 µM | GDH-TPI coupled enzyme counterscreen, fluorescence | AID 652141 | actives 81% (n = 5,600) | shares compounds with FBA Mtb inh; in the data active means inhibition above about 10%
GDH-TPI DR – GDH-TPI dose response counter-screen for Mtb FBA | shares compounds with FBA Mtb inh | GDH-TPI coupled enzyme assay, fluorescence, artifact counterscreen | IC50, µM | actives 79% (n = 170) | AID 652145; call rule not given here
Numbers stand for hits. This is a sample that favours compounds with a hit; in the whole collection about 3.2% have one here. Unless noted, no stated cut-off is given here; in the data, active means inhibition above about 27%; inactive means the rest.

`Fc1ccc(N/N=C(/c2ccccc2)c2ccccn2)cc1` gave GDH-TPI counter-1 inactive, UGM FP inh inactive, Mtb betalactam inactive, Rv3671c inh inactive and FBA Mtb inh inactive.
For COC(=O)/C(C#N)=C/c1c(Oc2cccc(C)c2)nc2ccccn2c1=O the results were GDH-TPI counter-1 inactive, UGM FP inh inactive, PriA SSB inh inactive, Mtb betalactam inactive, Rv3671c inh inactive and FBA Mtb inh inactive.
NC(=O)c1ccc(NC(=O)Cc2csc(Nc3ccc(F)cc3)n2)cc1 was read as PriA SSB inh inactive.
Screening Nc1ccc2nn(-c3ccc(F)cc3)nc2c1 returned GDH-TPI counter-1 inactive, UGM FP inh inactive, PriA SSB inh inactive, Mtb betalactam inactive, Rv3671c inh inactive, FBA Mtb inh 37, Mtb FBA confirm 62 and GDH-TPI counter-2 52.
Screening CCc1nnc(NN=Cc2c(F)cccc2Cl)n1N returned PriA SSB inh inactive.
CCOc1c2ccc(C(=O)NCc3ccc(C(F)(F)F)cc3C(F)(F)F)cc2nn1C was read as GDH-TPI counter-1 inactive, UGM FP inh inactive, PriA SSB inh inactive, Mtb betalactam inactive, Rv3671c inh inactive, FBA Mtb inh 60, Mtb FBA confirm 127 and GDH-TPI counter-2 104.
Screening Cc1ccn2cc(-c3cccc(NC(=O)C(C)C)c3)nc2c1 returned GDH-TPI counter-1 inactive, UGM FP inh inactive, PriA SSB inh inactive, Mtb betalactam inactive, Rv3671c inh inactive, FBA Mtb inh 40, Mtb FBA confirm 113 and GDH-TPI counter-2 87.
For CC(Oc1ccc2ccc(=O)oc2c1)C(=O)NCCN1CCOCC1 (stereo not drawn) the results were GDH-TPI counter-1 inactive, UGM FP inh inactive, PriA SSB inh inactive, Mtb betalactam inactive, Rv3671c inh inactive, FBA Mtb inh 28, Mtb FBA confirm 151 and GDH-TPI counter-2 110.
Cc1ccc2[nH]c(=O)c3cc(C(=O)NCC4CCCO4)sc3c2c1 (stereo not drawn) was read as GDH-TPI counter-1 inactive, UGM FP inh inactive, PriA SSB inh inactive, Mtb betalactam inactive, Rv3671c inh inactive and FBA Mtb inh inactive.
Screening COc1ccc(OC)c(Nc2c3ccccc3nc3ccccc23)c1 returned GDH-TPI counter-1 inactive, UGM FP inh inactive, PriA SSB inh inactive, Mtb betalactam inactive, Rv3671c inh inactive and FBA Mtb inh inactive.
`O=C(CSc1ncccn1)NN=Cc1cccc([N+](=O)[O-])c1` gave PriA SSB inh inactive.
CC(=O)Nc1cc(-c2ccccc2)cn2c(-c3ccc(F)c(Cl)c3)cnc12 was read as GDH-TPI counter-1 inactive and FBA Mtb inh inactive.
`Nc1ccc(C#Cc2c(-c3ccsc3)oc3ccc(N4CCOCC4)cc23)cc1` gave GDH-TPI counter-1 inactive, UGM FP inh inactive, PriA SSB inh inactive, Mtb betalactam inactive, Rv3671c inh inactive, FBA Mtb inh 41, Mtb FBA confirm 102 and GDH-TPI counter-2 75.
`COc1ccc(OC)c(NC(=O)CSc2nc3cc(-c4ccccc4)sc3c(=O)n2C)c1` gave PriA SSB inh inactive.
For O=C(Nc1ccccc1)c1ccc(=O)n(CC(=O)N2CCc3ccccc32)n1 the results were PriA SSB inh inactive.
Screening N#Cc1cccnc1OC1CCN(C(=O)c2cc(-c3cccs3)[nH]n2)CC1 returned PriA SSB inh inactive.
Screening CCOC(=O)c1c(C)nc2ccc(C)cn12 returned GDH-TPI counter-1 inactive, UGM FP inh inactive, PriA SSB inh inactive, Mtb betalactam inactive, Rv3671c inh inactive and FBA Mtb inh inactive.
COC(=O)c1sc(-c2ccc(Cl)cc2)cc1NC(=O)/C=C/C(=O)O was read as GDH-TPI counter-1 inactive, UGM FP inh inactive, PriA SSB inh inactive, Mtb betalactam inactive, Rv3671c inh inactive and FBA Mtb inh inactive.
Cc1ccc(C=NNC(=O)c2csc(C)c2)o1 was read as PriA SSB inh inactive.
For N#Cc1nc(-c2ccccc2F)oc1NCCN1CCOCC1 the results were GDH-TPI counter-1 inactive, UGM FP inh inactive, PriA SSB inh inactive, Mtb betalactam inactive, Rv3671c inh inactive, FBA Mtb inh 36, Mtb FBA confirm 84 and GDH-TPI counter-2 81.
`COC(=O)C1(C)Nc2ccccc2C(=O)N1c1ccccc1OC` (stereo not drawn) gave GDH-TPI counter-1 inactive, UGM FP inh inactive, PriA SSB inh inactive, Mtb betalactam inactive, Rv3671c inh inactive, FBA Mtb inh 29, Mtb FBA confirm 86 and GDH-TPI counter-2 56.
`CCCCc1cc(=O)oc2cc(C)cc(OCC(=O)Nc3ccccn3)c12` gave GDH-TPI counter-1 inactive, UGM FP inh inactive, PriA SSB inh inactive, Mtb betalactam inactive, Rv3671c inh inactive, FBA Mtb inh 34, Mtb FBA confirm inactive and GDH-TPI counter-2 inactive.
`Cc1c(-c2ccccc2)n(O)c(-c2ccc(N(C)C)cc2)[n+]1[O-]` gave GDH-TPI counter-1 inactive, FBA Mtb inh 57, Mtb FBA confirm 126 and GDH-TPI counter-2 109.
`Nc1c(C(=O)C2CC2)sc2nc(-c3ccccc3)cc(C(F)(F)F)c12` gave GDH-TPI counter-1 inactive, UGM FP inh inactive, PriA SSB inh inactive, Mtb betalactam inactive, Rv3671c inh inactive and FBA Mtb inh inactive.
CCN(C(=O)c1cc2cc3ccc(C)cc3nc2o1)c1ccc(OC)cc1 was read as GDH-TPI counter-1 inactive, UGM FP inh inactive, PriA SSB inh inactive, Mtb betalactam inactive, Rv3671c inh inactive and FBA Mtb inh inactive.
`N#CC1=C(O)C(c2ccccc2)n2c1nc(=O)c1ccccc12` (stereo not drawn) gave GDH-TPI counter-1 inactive, UGM FP inh inactive, PriA SSB inh inactive, Mtb betalactam inactive, Rv3671c inh inactive, FBA Mtb inh 85, Mtb FBA confirm 137 and GDH-TPI counter-2 129.
`COc1ccc(Cn2cnc3c4cc(F)ccc4n(C)c3c2=O)cc1` gave GDH-TPI counter-1 inactive, UGM FP inh inactive, PriA SSB inh inactive, Mtb betalactam inactive, Rv3671c inh inactive and FBA Mtb inh inactive.
Cc1c(-c2cc(C(=O)O)c3ccccc3n2)cnn1C was read as GDH-TPI counter-1 inactive, UGM FP inh inactive, PriA SSB inh inactive, Mtb betalactam inactive, Rv3671c inh inactive, FBA Mtb inh 97, Mtb FBA confirm 136 and GDH-TPI counter-2 113.
For O=C(Nc1ccon1)c1cnc2sccn2c1=O the results were GDH-TPI counter-1 31, UGM FP inh inactive, PriA SSB inh inactive, Mtb betalactam inactive, Rv3671c inh inactive, FBA Mtb inh 28, Mtb FBA confirm inactive, GDH-TPI counter-2 inactive and GDH-TPI DR inactive.
For O=C(N/N=C/C=C/c1ccco1)c1cnccn1 the results were GDH-TPI counter-1 inactive, UGM FP inh inactive, PriA SSB inh inactive, Mtb betalactam inactive, Rv3671c inh inactive and FBA Mtb inh inactive.
`COc1ccc2oc(C(=O)OCC(=O)NC3CCCC3)c(C)c2c1` gave GDH-TPI counter-1 inactive, UGM FP inh inactive, PriA SSB inh inactive, Mtb betalactam inconclusive, Rv3671c inh inactive, FBA Mtb inh 38.2, Mtb FBA confirm 131.6 and GDH-TPI counter-2 112.6.

High-throughput results deposited in PubChem by several laboratories.
